Shown is part of a subset that was picked to be rich in hits.
Dicer inh: inhibitors of Dicer pre-microRNA processing, primary screen, biochemical, cat-ELCCA, chemiluminescence | 47,000 compounds, 6% hits | AID 1347074, 2019 | z-score at 25 µM | cat-ELCCA pre-miR-21 Dicer processing; hits give high values | Endoribonuclease Dicer (Homo sapiens), Q9UPY3; in the data active = z-score above about 3, passing the limit was not always enough;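 also: plate controls were vehicle for no effect and no enzyme for full effect; higher signal means more uncleaved substrate so more Dicer inhibition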
Starred values were filed as active, the others as inactive.

SMILES	Dicer inh
O=C(Nc1nccc2ccccc12)c1cccs1	2.61
CCC(=O)OC1CCC2(C)C3C(CC[C@H]2C1)C1C[C@@H](C)[C@](O)(C(C)=O)C1(C)C[C@H]3OC(=O)CC (stereo not given in full)	-0.29
CC(=O)C1C(=O)c2c(Cl)c(Cl)c(Cl)c(Cl)c2C1=O	5.12*
CC(C)(C)NC1=C(C#N)C(=O)NC(c2ccccc2O)S1 (stereo not given)	3.86*
COc1ccccc1NC(=S)NCC(C)(C)C(=O)O	-0.71
CCOC(=O)c1sc(SC(C)CC)c(C#N)c1-c1ccc(Cl)cc1 (stereo not given)	0.13
O=S(=O)(c1cccc(C(F)(F)F)c1)N1CCCC1	-1.88
Cc1cc(NC(=O)C2Sc3nnc(C)n3NC2c2ccc(Cl)cc2)ccc1Br (stereo not given)	3.72*
CCCN1C(=O)C2(/C(=C(/O)c3ccccc3)C(=O)C(=O)N2CCCN(C)C)c2ccccc21 (stereo not given)	4.43*
c1ccc2oc(-c3csc(-c4ccc(-c5ccno5)s4)n3)cc2c1	-0.56
CC(C)(C)NC(=S)N/N=C/c1coc2c(Cl)cc(Cl)cc2c1=O	4.85*
CC(C)NC(=O)NNc1c(Cl)cccc1Cl	-0.42
CCc1ccc(Oc2ccc(C(F)(F)F)cc2[N+](=O)[O-])cc1CC	-1.57
COc1ccc2c(c1)c(=O)oc1cc3occ(-c4ccc(C)cc4)c3cc12	-1.04
COc1ccccc1CC(=O)Nc1ccc2ccccc2n1	-0.4
NNC(=O)CSc1ccnc2cc(Cl)ccc12	-1.52
FC(F)(F)c1cccc(-c2n[nH]c(=S)n2-c2ccccc2)c1	1.82
CCNc1nc(C(=O)O)nc(N2CCOCC2)n1	2.76
O=[N+]([O-])/C=C/c1c(-c2ccc3ccccc3c2)[nH]c2ccccc12	1.08
Cc1csc(NC(=O)c2ccco2)c1C(=O)c1ccccc1	0.11
c1cn(CCCNc2ncnc3sc4c(c23)CCCCC4)cn1	-0.13
Cn1c(=O)c2c(ncn2CC(=O)N2CCOCC2)n(C)c1=O	1.45
COCCNc1cc(C)nc2ccccc12	5.45
CC1=C(C)CC2C(=O)N(c3ccc(C(C)C)cc3)C(=O)C2C1 (stereo not given)	0.72
Cc1ccc(C2=NN3C(C2)c2ccccc2OC3c2ccc(F)cc2)o1 (stereo not given)	2.06
SMILES	Dicer inh
COc1ccc(C2CC(=O)C3=C(C2)Nc2ccccc2NC3c2ccc(SC)cc2)cc1OC (stereo not given)	5.24*
CCOC(=O)CSc1nc2ccccc2c(=O)n1CC1CCCCC1	-0.3
CCOc1ccc2c(c1)-c1c(sn(-c3ccc(OC)cc3)c1=S)C(C)(C)N2	6.67*
CC(C)n1c(NC2CCCCC2)nc2c1c(=O)[nH]c(=O)n2C	0.15
Cc1ccc(CNCc2ccc3c(c2)OCO3)cc1	0.29
CC(=O)c1cc([N+](=O)[O-])c(Nc2ccc(Cl)cc2)s1	4.75*
O=C(O)c1ccc(Nc2ccnc3cc(Cl)ccc23)cc1	1.58
CCOC(=O)c1ccc(-n2cccc2)cc1	-0.67
COc1ccc(/C=C/c2nc(-c3ccccn3)no2)cc1OC	2.37
CCCC1CC(CSc2nc3ccccc3[nH]2)OC1=O (stereo not given)	-1.62
Cc1ccc(C(NC(=O)C(C)C)c2ccc3cccnc3c2O)cc1 (stereo not given)	12.6
CC(=O)Nc1nc(-c2ccccc2)nc(C)c1-c1cc(C)c2c(C)nc(-c3ccccc3)nc2n1	-0.29
Nc1nc(-c2cccc3ccccc23)cs1	0.36
COc1cc(C)nc(N(CCO)CCO)n1	5.89*
Fc1ccc(N=C/C=C/C=C/Nc2ccc(F)cc2)cc1	3.06*
COc1ccc(Nc2sc(C(C)=O)cc2[N+](=O)[O-])cc1	1.4
O=C(CSc1nc(O)cc(=O)n1-c1ccccc1F)N1CCc2ccccc21	5.53*
CC1(C)CCC(=O)N(c2ccc(OC(F)(F)F)cc2)C1=O	1.98
O=C(c1cccs1)n1ccc(-c2ccc(C#Cc3ccccc3)s2)n1	1.24
CCCS(=O)(=O)C/C(N)=N/OC(=O)Nc1ccc(Cl)cc1	2.82
Nc1nc(Nc2cccc(F)c2)sc1C(=O)c1ccc(F)cc1	3.22
CCOC(=O)c1cnc(-c2ccc(Cl)cc2)nc1-c1ccccc1	-0.04
Cc1ccc(S(=O)(=O)Nc2cccc3ccccc23)cc1	2.92
CCCCOC(=O)C1=C(C)NC2=C(C(=O)CC(C)(C)C2)C1c1ccc(O)c(OCC)c1 (stereo not given)	-1.11
COc1ccc(Cc2nnc(SCC3CC3)n2-c2ccc(F)cc2)cc1OC	1
O=C(O)c1cc(-c2cccc(O)c2)nc2ccc(Br)cc12	0.32
O=C(O)c1cc(-c2ccc(Cl)cc2)oc1C(F)(F)F	-0.64
CC(=O)CSc1sc(C(C)=O)c(-c2ccccc2)c1C#N	-2.8
Cn1nc(C(F)(F)F)cc1OC(=O)c1ccccc1Cl	-0.32
